Each structure is given as a SMILES string. Inconclusive results are not listed. Calls of active or inactive are those of the source. Unless noted, calls follow the shape of the full dose curve.
% is scaled to controls: 0 for no effect and ±100 for the full control effect.

Chain of Progesterone receptor (Homo sapiens) (P06401 whole entry, looked up): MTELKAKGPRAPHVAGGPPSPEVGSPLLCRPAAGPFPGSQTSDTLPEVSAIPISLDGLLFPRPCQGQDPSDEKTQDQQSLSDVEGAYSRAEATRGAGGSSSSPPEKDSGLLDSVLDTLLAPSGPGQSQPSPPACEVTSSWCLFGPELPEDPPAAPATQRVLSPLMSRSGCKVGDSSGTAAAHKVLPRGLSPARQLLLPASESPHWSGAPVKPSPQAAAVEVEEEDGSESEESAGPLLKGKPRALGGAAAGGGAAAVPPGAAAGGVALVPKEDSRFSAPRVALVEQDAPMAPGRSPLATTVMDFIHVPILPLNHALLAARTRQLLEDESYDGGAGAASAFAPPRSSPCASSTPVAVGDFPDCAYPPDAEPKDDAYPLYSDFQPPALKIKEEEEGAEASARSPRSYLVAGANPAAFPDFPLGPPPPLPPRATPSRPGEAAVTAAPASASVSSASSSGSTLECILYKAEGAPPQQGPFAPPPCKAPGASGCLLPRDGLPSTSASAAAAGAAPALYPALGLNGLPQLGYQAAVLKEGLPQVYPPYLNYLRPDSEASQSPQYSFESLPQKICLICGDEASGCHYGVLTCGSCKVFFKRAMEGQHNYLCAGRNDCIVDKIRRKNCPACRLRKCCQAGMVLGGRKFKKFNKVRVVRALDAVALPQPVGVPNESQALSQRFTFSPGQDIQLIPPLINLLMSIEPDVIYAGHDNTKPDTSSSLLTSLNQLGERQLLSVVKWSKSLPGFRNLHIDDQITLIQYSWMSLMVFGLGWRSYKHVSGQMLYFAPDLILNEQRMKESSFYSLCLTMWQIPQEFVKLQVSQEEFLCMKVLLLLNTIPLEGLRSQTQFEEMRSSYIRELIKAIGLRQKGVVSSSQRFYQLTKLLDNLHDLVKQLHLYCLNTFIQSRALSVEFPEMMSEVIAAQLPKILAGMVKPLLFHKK
Chain of Thyrotropin receptor (Homo sapiens) (P16473 whole entry, looked up): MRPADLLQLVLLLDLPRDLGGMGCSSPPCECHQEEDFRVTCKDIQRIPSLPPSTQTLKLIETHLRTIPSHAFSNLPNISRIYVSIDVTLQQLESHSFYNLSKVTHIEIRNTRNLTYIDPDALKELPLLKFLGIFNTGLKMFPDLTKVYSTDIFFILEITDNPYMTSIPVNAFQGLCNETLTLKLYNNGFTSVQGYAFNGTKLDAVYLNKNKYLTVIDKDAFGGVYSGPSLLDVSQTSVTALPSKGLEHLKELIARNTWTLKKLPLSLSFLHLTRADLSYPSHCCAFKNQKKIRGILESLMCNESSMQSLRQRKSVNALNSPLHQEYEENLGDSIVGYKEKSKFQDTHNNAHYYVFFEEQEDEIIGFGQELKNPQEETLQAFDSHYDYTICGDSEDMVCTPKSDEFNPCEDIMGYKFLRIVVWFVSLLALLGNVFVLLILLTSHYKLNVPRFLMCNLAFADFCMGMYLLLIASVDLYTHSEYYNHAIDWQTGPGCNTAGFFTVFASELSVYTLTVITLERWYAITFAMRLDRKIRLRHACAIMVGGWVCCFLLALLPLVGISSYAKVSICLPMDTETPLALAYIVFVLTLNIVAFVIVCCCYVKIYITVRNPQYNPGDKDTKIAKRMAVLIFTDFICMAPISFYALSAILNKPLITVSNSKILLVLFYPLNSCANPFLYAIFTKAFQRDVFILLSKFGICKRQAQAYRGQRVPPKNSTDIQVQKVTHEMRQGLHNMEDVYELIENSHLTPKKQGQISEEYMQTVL

The first test addresses Thyrotropin receptor (Homo sapiens) (UniProt P16473). As to the kind of experiment: qHTS assay to identify small molecule antagonists of the thyroid stimulating hormone receptor (TSHR) signaling pathway (AID 1259385). Also: nearly all actives have a fitted effect of over 20% in size. The note with it: TSHR-HEK293 cAMP HTRF, TSH-stimulated antagonist mode; series mostly up to 92.4 µM; activity change, negative = inhibition: at the top concentration. A digest of the protocol:
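Antagonist mode: compound-treated TSHR-expressing HEK293 cells were stimulated with 1.5 ng/mL TSH (final) in presence of Ro20-1724 for 30 min at RT. HTRF cAMP detection after 1 h; each compound tested at 15 concentrations, triplicate.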
A general note: In qHTS, concentration-response curves come from the screen itself.
As to `CCCCCCCC/C=C\CCCCCCCC(=O)OC[C@@H](O)[C@H]1OC[C@H](O)[C@H]1O`, the “activity change, negative = inhibition” value is 0.218% (inactive).
Regarding `O=C(O)CCNC(=O)c1ccccc1`, the “activity change, negative = inhibition” value was 3.4% [at 42.5 µM] (inactive).
`Nc1nc(=O)n([C@@H]2O[C@H](CO)[C@@H](O)[C@@H]2F)cc1I`: the “activity change, negative = inhibition” value was 2.19% [at 42.5 µM] (inactive).
Consider `CCOC(=O)C(=O)c1csc(NC=O)n1`, for which the “activity change, negative = inhibition” value is 1.14% [at 42.5 µM] (inactive).
Take `CCCCCC(=O)OCC`: the “activity change, negative = inhibition” value is -0.77% (inactive).
With `CN=C(NC#N)NCCSCc1csc(N=C(N)N)n1`, the “activity change, negative = inhibition” value was 1.79% [at 42.5 µM] (inactive).
Take `CC(C)COC(=O)/C=C/c1ccccc1`: the “activity change, negative = inhibition” value was -8.1% (inactive).
In the case of `CCN(CCO)c1cccc(C)c1`, the “activity change, negative = inhibition” value was -0.116% (inactive).
For `C[N+](C)(C)CC(O)CCl` (configuration not stated), the “activity change, negative = inhibition” value was 0.273% (inactive).
Regarding `CCC1COC(=O)O1` (configuration not stated), the “activity change, negative = inhibition” value is -2.12% (inactive).
For the compound `CCCCCCCCCCC`, the “activity change, negative = inhibition” value is 1.48% (inactive).
`CC1CCC(C(C)(C)S)C(=O)C1` (configuration not stated): the “activity change, negative = inhibition” value was 0.527% (inactive).
Turning to `CCC(O)C(C)(C)C` (configuration not stated), the “activity change, negative = inhibition” value is -0.287% (inactive).
The same measure, in the same setting: next, `C=CCOCC(CO)(COCC=C)COCC=C`: -0.288% [at 42.5 µM] (inactive); `O=C1CC[C@H](C(=O)N2CCCCC2)N1`: -0.764% [at 42.5 µM] (inactive); `CN[C@@H]1[C@H](O)[C@H](NC)[C@H]2O[C@@]3(O)C(=O)C[C@@H](C)O[C@H]3O[C@@H]2[C@H]1O`: 0.154% [at 42.5 µM] (inactive).
Same read-out and setting: as for `COC(/C=C(\C)CCC=C(C)C)OC`, the figure is 6.14% (inactive).
For the compound `C[C@H](CCC(=O)O)[C@H]1CC[C@H]2[C@@H]3[C@H](O)C[C@@H]4C[C@H](O)CC[C@]4(C)[C@H]3C[C@H](O)[C@]12C`, the “activity change, negative = inhibition” value was -0.92% [at 42.5 µM] (inactive).
As to `CCc1nccnc1C`, the “activity change, negative = inhibition” value is -0.502% (inactive).
Take `CCN(Cc1cccc(S(=O)(=O)O)c1)c1ccccc1`: the “activity change, negative = inhibition” value is -0.706% (inactive).

Tested on in another test: not listed separately
As to the kind of experiment: qHTS assay to identify small molecule agonists of the estrogen receptor alpha (ER-alpha) signaling pathway in the presence of an antagonist - cell viability counter screen (AID 1259386; active = well fitted cell-killing curve with a large enough effect in the repeat runs;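 also: cells exposed to compounds for 22 h at 37 °C before the viability read; nearly all actives have a fitted effect of over 30% in size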). The following applies: VM7Luc4E2 viability, CellTiter-Fluor fluorescence, 22 h; series mostly up to 92.4 µM; activity change, negative = cytotoxicity: at the top concentration. A digest of the protocol:
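Cytotoxicity was measured in parallel with the ERE-luciferase agonist screen, in the same wells. The cells were VM7Luc4E2, which endogenously express ER-alpha, and treatment was with compounds plus 10.0nM ICI-182,780 for 22hr.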
Turning to `OC[C@@H](O)[C@H](O)[C@@H](O)[C@@H](O)CO`, the “activity change, negative = cytotoxicity” value was 1.67% (inactive).
Turning to `CCCCCCCC/C=C\CCCCCCCC(=O)OC[C@@H](O)[C@H]1OC[C@H](O)[C@H]1O`, the “activity change, negative = cytotoxicity” value was 0.0076% (inactive).
With `Nc1nc(=O)n([C@@H]2O[C@H](CO)[C@@H](O)[C@@H]2F)cc1I`, the “activity change, negative = cytotoxicity” value was 7.16% [at 42.5 µM] (inactive).
For the compound `CC(C)CCC(=O)CCC(C)C`, the “activity change, negative = cytotoxicity” value is 1.7% (inactive).
Turning to `CCOC(=O)C(=O)c1csc(NC=O)n1`, the “activity change, negative = cytotoxicity” value is 4.58% [at 42.5 µM] (inactive).
For `CC(C)C(=O)c1ccccc1`, the “activity change, negative = cytotoxicity” value was -2.24% (inactive).
Still for that read-out and setting: next, `FC(F)(F)/C(=N\OCC1OCCO1)c1ccc(Cl)cc1`: -2.7% (inactive); `OCCCCCCCl`: -0.344% (inactive).
As to `CN=C(NC#N)NCCSCc1csc(N=C(N)N)n1`, the “activity change, negative = cytotoxicity” value was -11.6% [at 42.5 µM] (inactive).
For `CCCCCCCCOC(C)=O`, the “activity change, negative = cytotoxicity” value is 3.85% (inactive).
With `C=CCOC(=O)c1ccc(C(=O)OCC=C)c(C(=O)OCC=C)c1`, the “activity change, negative = cytotoxicity” value was 0.407% (inactive).
For the compound `CC(C)COC(=O)/C=C/c1ccccc1`, the “activity change, negative = cytotoxicity” value is 1.28% (inactive).
The same measure, in the same setting: as for `CCN(CCO)c1cccc(C)c1`, the figure is -0.57% (inactive); as for `CCCCCCCCCCCCC`, -1.49% (inactive).
Consider `Nc1ccc(S(=O)(=O)Nc2ccccn2)cc1`, for which the “activity change, negative = cytotoxicity” value is 3.48% [at 42.5 µM] (inactive).
As to `CC1=CC[C@H](CC=O)C1(C)C`, the “activity change, negative = cytotoxicity” value was 0.208% (inactive).
Regarding `CCCCOC(=O)[C@@H](C)Oc1ccc(Oc2ccc(C(F)(F)F)cn2)cc1`, the “activity change, negative = cytotoxicity” value is -3.1% (inactive).
On the same count and under the same terms, as for `O=C(Oc1ccccc1C(=O)O)c1ccccc1O`, the figure is -3.11% [at 42.5 µM] (inactive).
In the case of `NC(=O)NC(=O)Cc1ccccc1`, the “activity change, negative = cytotoxicity” value was -3.23% [at 42.5 µM] (inactive).
In the case of `O=C1CC[C@H](C(=O)N2CCCCC2)N1`, the “activity change, negative = cytotoxicity” value is 4.14% [at 42.5 µM] (inactive).
Same read-out and setting: as for `COc1ccc(NS(=O)(=O)c2ccc(N)cc2)nn1`, the figure is 5.37% [at 42.5 µM] (inactive); as for `COC(OC)C(C)c1ccccc1` (configuration not stated), -0.622% (inactive).
As to `CC(=O)c1ccc2c(c1)CCCC2`, the “activity change, negative = cytotoxicity” value is 0.578% (inactive).
`O=CN1CCOCC1`: the “activity change, negative = cytotoxicity” value is 0.776% (inactive).
Consider `CN[C@@H]1[C@H](O)[C@H](NC)[C@H]2O[C@@]3(O)C(=O)C[C@@H](C)O[C@H]3O[C@@H]2[C@H]1O`, for which the “activity change, negative = cytotoxicity” value was -2.61% [at 42.5 µM] (inactive).
The same measure, in the same setting: next, `COC(/C=C(\C)CCC=C(C)C)OC`: -1.05% (inactive); `CCc1nccnc1C`: 2.71% (inactive).

The target of a further test is Progesterone receptor (Homo sapiens) (UniProt P06401). As to the kind of experiment: qHTS assay to identify small molecule agonists of the progesterone receptor (PR) signaling pathway (AID 1346784). Also: nearly all actives have a fitted effect of over 30% in size. The note with it: PR-UAS-bla HEK293T, beta-lactamase FRET ratio, 16 h; series mostly up to 92.4 µM; activation: at the top concentration. A digest of the protocol:
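Using charcoal-stripped serum (2%) to limit endogenous steroids, PR-UAS-bla HEK 293T cells received compounds for 16 hr at 37C after 6 hr plating; beta-lactamase FRET fluorescence was recorded following 2 hr substrate loading at room temperature.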
`OC[C@@H](O)[C@H](O)[C@@H](O)[C@@H](O)CO`: the “activation” value was 0.352% (inactive).
In the case of `CCCCCCCC/C=C\CCCCCCCC(=O)OC[C@@H](O)[C@H]1OC[C@H](O)[C@H]1O`, the “activation” value is 5.49% (inactive).
On to `O=C(O)CCNC(=O)c1ccccc1`, for which the “activation” value is -0.156% [at 42.5 µM] (inactive).
Turning to `Nc1nc(=O)n([C@@H]2O[C@H](CO)[C@@H](O)[C@@H]2F)cc1I`, the “activation” value is 2.88% [at 42.5 µM] (inactive).
Turning to `CC(C)CCC(=O)CCC(C)C`, the “activation” value was 1.12% (inactive).
`CC(C)C(=O)c1ccccc1`: the “activation” value was 0.0315% (inactive).
As to `FC(F)(F)/C(=N\OCC1OCCO1)c1ccc(Cl)cc1`, the “activation” value was -0.314% (inactive).
Regarding `OCCCCCCCl`, the “activation” value is -0.481% (inactive).
In the case of `CCCCCC(=O)OCC`, the “activation” value is -0.72% (inactive).
On to `CN=C(NC#N)NCCSCc1csc(N=C(N)N)n1`, for which the “activation” value is 0.365% [at 42.5 µM] (inactive).
Turning to `CCCCCCCCOC(C)=O`, the “activation” value was -0.262% (inactive).
With `C=CCOC(=O)c1ccc(C(=O)OCC=C)c(C(=O)OCC=C)c1`, the “activation” value is -0.184% (inactive).
As for `CC(C)COC(=O)/C=C/c1ccccc1`, the “activation” value was 0.339% (inactive).
In the case of `CCN(CCO)c1cccc(C)c1`, the “activation” value is -0.766% (inactive).
The same measure, in the same setting: as for `C[N+](C)(C)CC(O)CCl` (configuration not stated), the figure is 0.341% (inactive); as for `CCCCCCCCCCCCC`, 0.116% (inactive); as for `Nc1ccc(S(=O)(=O)Nc2ccccn2)cc1`, 0.564% [at 42.5 µM] (inactive).
On to `CCC1COC(=O)O1` (configuration not stated), for which the “activation” value is -0.865% (inactive).
Consider `CCCCCCCCCCC`, for which the “activation” value was 0.802% (inactive).
The same measure, in the same setting: next, `CC1CCC(C(C)(C)S)C(=O)C1` (configuration not stated): -3.06% (inactive); `CC1=CC[C@H](CC=O)C1(C)C`: 0.176% (inactive); `CCCCOC(=O)[C@@H](C)Oc1ccc(Oc2ccc(C(F)(F)F)cn2)cc1`: 0.362% (inactive).
Still for that read-out and setting: as for `CCC(O)C(C)(C)C` (configuration not stated), the figure is -1.75% (inactive).
Consider `O=C(Oc1ccccc1C(=O)O)c1ccccc1O`, for which the “activation” value is 0.0445% [at 42.5 µM] (inactive).
The same measure, in the same setting: next, `CCOC(=O)CC#N`: 0.465% (inactive); `C=CCOCC(CO)(COCC=C)COCC=C`: -1.44% [at 42.5 µM] (inactive).
On the same count and under the same terms, as for `NC(=O)NC(=O)Cc1ccccc1`, the figure is 1.9% [at 42.5 µM] (inactive); as for `COc1ccc(NS(=O)(=O)c2ccc(N)cc2)nn1`, 1.69% [at 42.5 µM] (inactive); as for `COC(OC)C(C)c1ccccc1` (configuration not stated), 4.62% (inactive).
`CC(=O)c1ccc2c(c1)CCCC2`: the “activation” value is 0.458% (inactive).
The same measure, in the same setting: next, `O=CN1CCOCC1`: -0.42% (inactive); `CN[C@@H]1[C@H](O)[C@H](NC)[C@H]2O[C@@]3(O)C(=O)C[C@@H](C)O[C@H]3O[C@@H]2[C@H]1O`: -0.0454% [at 42.5 µM] (inactive); `C[C@H](CCC(=O)O)[C@H]1CC[C@H]2[C@@H]3[C@H](O)C[C@@H]4C[C@H](O)CC[C@]4(C)[C@H]3C[C@H](O)[C@]12C`: -1.5% [at 42.5 µM] (inactive).
Take `CCc1nccnc1C`: the “activation” value was 0.648% (inactive).
The same measure, in the same setting: as for `CCN(Cc1cccc(S(=O)(=O)O)c1)c1ccccc1`, the figure is -1.3% (inactive).

(Values after PubChem BioAssay (Tox21).)
